Tests used:
Experiment in all cases: PBM binding z-score (relative to random genomic background probes); higher = stronger binding; sequences stand for … in GC…GCGATTGACAGCGTAGAATGAAGG
[1] = tested on: PPARg:RXRa DBDmut IVT, anti-RXR (DBD mutation: RXRa K156A/R161A, NR concentration 270 nM, RXRa partner concentration 90 nM)
Summary of the method: (§1)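 For binding z-scores, the reference was random background probes on custom Agilent 4×180K protein-binding microarrays. These arrays were incubated 1 h with ligand-free nuclear receptor dimers in PBS pH 7.4, 2% milk, 0.02% Triton X-100, 1 mM DTT, 0.2 mg/mL BSA and 0.4 mg/ml salmon testes DNA. Fluorescence was scanned after antibody detection of each partner (one per run) and regression-normalized.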

[2] = tested on: PPARg:RXRa IVT, anti-PPARg (NR concentration 270 nM, RXRa partner concentration 90 nM)
Summary of the method: as §1

[3] = tested on: PPARg DBDmut:RXRa IVT, anti-PPARg (DBD mutation: PPARg1 K132A/R137A, NR concentration 270 nM, RXRa partner concentration 90 nM)
Summary of the method: as §1

[4] = tested on: PPARg DBDmut IVT, anti-PPARg (DBD mutation: PPARg1 K132A/R137A, NR concentration 270 nM)
Summary of the method: as §1

[5] = tested on: PPARg homodimer (NR concentration 180 nM)
Summary of the method: as §1

[6] = tested on: PXR:RXRa (NR concentration 270 nM, RXRa partner concentration 90 nM)
Summary of the method: as §1

[7] = tested on: PXR homodimer (NR concentration 270 nM)
Summary of the method: as §1

[8] = tested on: RARa:RXR (NR concentration 270 nM, RXRa partner concentration 90 nM)
Summary of the method: as §1

[9] = tested on: RARa homodimer (NR concentration 270 nM)
Summary of the method: as §1

[10] = tested on: RARb:RXRa (NR concentration 270 nM, RXRa partner concentration 90 nM)
Summary of the method: as §1

| Sequence | PBM binding z-score [1] | PBM binding z-score [2] | PBM binding z-score [3] | PBM binding z-score [4] | PBM binding z-score [5] | PBM binding z-score [6] | PBM binding z-score [7] | PBM binding z-score [8] | PBM binding z-score [9] | PBM binding z-score [10] |
| --- | --- | --- | --- | --- | --- | --- | --- | --- | --- | --- |
| TCGAGTAGGTTAGTCGGGGCATTCAACCAACATA | 2.51 | 2.16 | -0.398 | -0.896 | -0.069 | 0.309 | -0.2 | 0.545 | 0.0845 | 0.517 |
| TCTATTAATTGATTAGGGCAACCGAAACAGCGGA | 1.84 | 1.09 | 0.728 | 1.07 | 2.22 | 0.386 | 1.53 | 0.419 | 2.52 | 0.75 |
| CCTATTAGGTGACCATAAGGGCAACCGAAGCTCG | 5.2 | 4.27 | 0.935 | -0.392 | 0.93 | 0.636 | 0.326 | 1.19 | 0.485 | 1.87 |
| TCTTGTAGTTCAAAGGTTAAGAAAGCCGAAGCCT | 1.69 | 2.84 | 0.125 | 1.99 | 1.87 | 4.59 | 0.443 | 6.25 | 0.439 | 3.36 |
| CGTCCAAGGTCAATGCTAGGGCAGTGAAAGCATT | 2.64 | 3.52 | 0.232 | -0.81 | 2.06 | 3.68 | 0.492 | 4.3 | -0.245 | 5.2 |
| CAAACCAGGTCAAGGTCAAAGTCGGTTTGTGCCA | 6.42 | 7.16 | 2.64 | 2.41 | 4.71 | 5.84 | 2.63 | 6.02 | 2.21 | 5.38 |
| TCGAGTAGGTTAGGGGAATTCAGAATGGCGTCGA | 2.13 | 1.78 | 0.128 | -0.466 | 0.866 | -0.0984 | 0.0558 | -0.0883 | 0.338 | 0.249 |
| CTATCAAGGTGAACAAGGTCGTTGATTACTATTC | 3.58 | 3.69 | 0.759 | 0.594 | 0.866 | 2.7 | 2.19 | 2.38 | 0.109 | 2.22 |
| ATTAGCAGGCCAAGTTTGGGTCACTCAAACAAAG | 0.708 | 1.31 | -0.0201 | -0.208 | 0.531 | 0.924 | 0.144 | 1.97 | -0.273 | 1.83 |
| TCTATTTGGTCAAAGGTCACACACTCGAAATGCG | 3.39 | 6.25 | 3.22 | 2.73 | 5.3 | 5.91 | 1.76 | 7.03 | 3.85 | 5.42 |
| AATACAGGGGCATCGTAGGCCAGAGTACGCACAG | 0.577 | 1.26 | 0.192 | 0.567 | -0.0954 | 0.276 | 0.165 | 0.505 | -0.245 | 1.48 |
| CCTTACGGGACACGAGGTTATAGCACGACGAGCG | 0.526 | 0.867 | 0.559 | 0.413 | 0.721 | 0.701 | 0.477 | 0.935 | 0.721 | 1.11 |
| TTACCAAGGTGAGCTGAGGTCGTTAATCCAACTC | 1.09 | 1.7 | -0.772 | -1.04 | -0.219 | 4.5 | 0.182 | 1.51 | -0.951 | 1.59 |
| CCTATTGGTTGACCATAAGGGCAACCGAAGCTCG | -1.11 | 0.135 | -0.489 | -1.22 | 0.0166 | 0.326 | -0.293 | 0.774 | -0.166 | 1.26 |
| CAAACTAGGTAACGAAAGGTCAAAGTCGAATGAC | 7.04 | 6.76 | 1.27 | 1.33 | 3.34 | 5.5 | 1.94 | 5.55 | 2.01 | 4.38 |
| CGTCCAAGGTCAGAGAGGTCAGAGAATGCCGAGT | 2.84 | 3.53 | 0.0352 | -0.116 | 4.06 | 6.31 | 11.8 | 5.66 | 1.75 | 5.18 |
